Results on 92 compounds are retold here after PubChem BioAssay AID463173 (ICCB-Longwood Screening Facility, Harvard Medical School, 2010).

Out of some 52,000 compounds screened, about 4,300 (8.3%) were called active. What follows is part of a selection rich in actives, with near analogues and random picks from the rest. A number with no mark means an inactive call. Rule as the data show it: active = survival mostly below about 52% (no sharp cut-off); inactive = mostly above about 56%.

In this assay the test system is DeltatarO mutant. In words: growth inhibition of S. aureus wild type versus tarO mutant, primary screen, teichoic acid synthesis inhibitors, RN4220, OD600 (AID 463173). As to conditions: OD600, 18 h, hits give low values, screened at 18.75 µg/mL (by protocol).
For the compound `Cc1ccc(C2=NN(CC(=O)NCCc3ccc(Cl)cc3)C(=O)CC2)cc1`, the survival was 117%. The value for `COc1ccccc1-c1cc(C(=O)Nc2cc(Cl)ccc2O)no1` was 52%. Regarding `CCC1CN(C(=O)Nc2ccc(Br)cc2F)c2ccccc2S1` (configuration not stated), the survival was 90%. The value for `COC(=O)c1cc2c(ccn2-c2ccc(F)cc2)n1CC(=O)N1CCCCC1` was 97%; that for `CC(Nc1ccc(-c2nc(-c3ccncc3)no2)cc1[N+](=O)[O-])c1ccccc1` (configuration not stated) was 42% (active); that for `COc1cccc(NC(=O)c2nn(-c3ccc(C)cc3)c(=O)n(C)c2=O)c1` was 124%. The value for `CCCn1c(SCc2nc(-c3ccccc3OCC)no2)nnc1-c1ccc(Cl)cc1` was 43% (active); that for `O=C(Cc1ccccc1)Nc1cc(-c2nc3cc(Cl)ccc3o2)ccc1Cl` was 68%; that for `COc1cc2c(=O)n(Cc3ccccc3Cl)c(=O)n(CC(=O)Nc3ccc(C)c(C)c3)c2cc1OC` was 83%.

Regarding `Cc1oc2cc3oc(=O)c(CC(=O)N4CCCCC4)c(C)c3cc2c1C`, the survival was 73%. As for `CC(C)c1ccc(NC(=O)c2ccc(CN3CC(=O)N4CCCCC4C3=O)cc2)cc1` (configuration not stated), the figure is 77%.

As to `CCc1ccccc1NC(=O)CN1CCCN(Cc2cc(C)ccc2C)S1(=O)=O`, the survival was 94%. As for `CCC(C)c1ccccc1OCC(=O)Nc1ccc(S(=O)(=O)Nc2cc(C)on2)cc1` (configuration not stated), the figure is 80%; as for `Cc1ccc(-c2noc(-c3ccccc3NC(=O)c3ccccc3)n2)cc1`, 69%. The value for `Cc1ccc(-c2nc3ncccc3o2)cc1NC(=O)COc1ccc(C(C)C)cc1` was 6% (active); that for `COc1ccc(-c2nc(C)c(CCNC(=O)c3cccc(C)c3)s2)cc1OC` was 86%. Consider `Cc1ccc(OCCCSc2nc(-c3ccc(C(C)(C)C)cc3)nc3cc(=O)[nH]n23)cc1C`, for which the survival is 58%. As for `CCCS(=O)(=O)c1ncc(Cl)c(C(=O)Nc2c(C(=O)c3ccccc3)oc3ccccc23)n1`, the figure is 102%; as for `Cc1cccc(-c2nc(SCc3ccc(Br)cc3)n3[nH]c(=O)cc3n2)c1`, 92%; as for `CCC(Sc1nncn2c1cc1occc12)C(=O)Nc1ccc(C)c(Cl)c1` (configuration not stated), 36% (active). For the compound `COC(=O)c1cc(NC(=O)c2nn(C)c3c2CSc2ccccc2-3)cc(C(=O)OC)c1`, the survival was 88%. In the case of `O=c1c2cnn(-c3ccc(Cl)cc3)c2ncn1Cc1ccc(Cl)cc1Cl`, the survival was 102%. In the case of `COc1ccccc1C(=O)Nc1ccc(C(=O)OCc2cc(=O)n3ccsc3n2)cc1`, the survival is 96%. The value for `CC(=O)c1cccc(Nc2ncnc3c2cnn3-c2cccc(Cl)c2)c1` was 102%. On to `CCOC(=O)C1CCCN(C(=O)c2cc3c(=O)n(C)c4ccccc4c3s2)C1` (configuration not stated), for which the survival was 44% (active). As for `Cc1ccc(OCC(=O)Nc2ccc3nc(SCC(=O)N4CCOCC4)sc3c2)cc1`, the figure is 86%; as for `CCC(C)NC(=O)c1sc2nc3n(c(=O)c2c1C)CCC3` (configuration not stated), 93%; as for `Cc1ccc(C(C)C)c(OCC(O)CN2CCN(c3ccccc3F)CC2)c1` (configuration not stated), -5% (active). As for `Cc1ccc(S(=O)(=O)c2cn(CC(=O)Nc3ccc(Cl)cc3)c3ccc(F)cc3c2=O)cc1C`, the figure is 53%; as for `Cc1cccc(NC(=O)CN2C(=O)C3(SCC(=O)N3c3ccccc3)c3ccccc32)c1` (configuration not stated), 123%; as for `Cc1ccc2[nH]c3c(=O)n(CC(=O)N(CCN(C)C)Cc4ccccc4)ncc3c2c1`, 97%. As for `COc1ccccc1CNC(=O)CS(=O)(=O)Cc1nc(-c2ccccc2C)oc1C`, the figure is 63%; as for `Cc1c(Cl)cccc1NC(=O)c1ccc(C(=O)Nc2cccc(Cl)c2C)cc1`, 81%. As for `CCCCSc1nnc2c(n1)OC(c1ccc(C)s1)Nc1ccccc1-2` (configuration not stated), the survival is 41% (active). The value for `COc1ccc(NC(=O)CN(c2cc(C)cc(C)c2)S(=O)(=O)c2c(C)noc2C)cc1Cl` was 91%; that for `CCOC(=O)c1cnc2c(OC)cccc2c1N1CCN(c2ccccc2F)CC1` was 1% (active); that for `CCOc1ccc(CNC(=O)c2cnc3sc(N4CCOCC4)nn3c2=O)cc1` was 81%. As for `COc1ccc(CNS(=O)(=O)c2cc3c(cc2Cl)N(C(C)=O)CCO3)cc1`, the figure is 74%; as for `O=C(Nc1nnc(N2CCCCCC2)s1)Nc1ccccc1C(F)(F)F`, 80%; as for `COc1ccccc1N1CCN(C(=O)CCS(=O)(=O)c2cc(Br)cc3c2N(C(=O)C2CC2)CC3)CC1`, 83%. As for `COc1ccc(CNC(=O)c2cc3c(=O)oc4ccc(C)cc4c3s2)c(OC)c1`, the figure is 86%; as for `CCOc1ccc(C(=O)NCC(c2ccco2)S(=O)(=O)c2ccc(C)cc2)cc1` (configuration not stated), 88%; as for `CC(=O)Nc1ccc(C)cc1-c1nc2ccccc2n(CC(=O)c2ccc(Cl)cc2)c1=O`, 82%.

For the compound `Cn1c(=O)cc(SCC(=O)NCc2ccc(F)cc2)c2cc(Cl)ccc21`, the survival was 88%. `COc1ccc(CNc2nc(-c3ccc(Cl)cc3)cc(C(F)(F)F)n2)cc1`: the survival is 29% (active). The value for `Cc1ccc2c(c1)N(C(=O)c1ccc(F)cc1)C(C)(C)CC2(C)c1ccccc1` (configuration not stated) was 24% (active). As for `CCN(CC)c1ccc(NC(=O)C2CCN(S(=O)(=O)c3ccc4c(c3)oc(=O)n4C)CC2)c(C)c1`, the figure is 90%; as for `Cc1cccc(N(C)S(=O)(=O)c2nnc(NC(=O)C3CCCCC3)s2)c1`, 72%. In the case of `CCOc1ccc(Sc2cc(C(=O)NCCc3ccccc3)c3ccccc3n2)cc1`, the survival is 73%. As for `CCCOC(=O)c1c(NC(=O)C(C)Sc2nc(-c3ccccc3)cc(C(F)(F)F)n2)sc(C(=O)N(C)C)c1C` (configuration not stated), the figure is 132%; as for `CCCCc1nn2c(=O)cc(COC(=O)c3ccc(NC(=O)C(CC)CC)cc3)nc2s1`, 94%; as for `COc1ccc(-c2cc(-c3ccccc3)nc(SCC(=O)CC(=O)OC(C)C)c2C#N)cc1`, 55%. As for `CCCc1c(C)c2ccc(O)c(CN3CCN(c4ccc(F)cc4)CC3)c2oc1=O`, the figure is 52%. For `O=C(Nc1ccc(Br)c2cccnc12)c1cccc2ccccc12`, the survival is 29% (active). The value for `CCN(c1ccccc1)S(=O)(=O)c1nnc(NC(=O)c2cccs2)s1` was 28% (active); that for `CCN1CCN(Cc2c(O)ccc3oc(C)c(C(=O)Nc4ccc(OC)c(Cl)c4)c23)CC1` was 66%.

In the case of `CCc1ccc(CNC(=O)c2ccc(-c3nc(CS(=O)(=O)c4ccccc4)c(C)o3)cc2)cc1`, the survival was 54%. The value for `COc1ccc(Cl)cc1NC(=O)C(C)n1nnc2sc3c(c2c1=O)CCCC3` (configuration not stated) was 78%; that for `COc1ccc(C(=O)/C=C/c2cn(CC(O)CN3CCc4ccccc43)c3ccccc23)cc1OC` (configuration not stated) was 68%; that for `Cc1ccc2cccc(NC(=O)c3ccc(-c4cccc([N+](=O)[O-])c4)o3)c2n1` was 67%.

Turning to `Cc1cc2c(cc1NS(=O)(=O)c1ccc(Br)cc1)n(C)c(=O)c(=O)n2C`, the survival was 109%. For `COc1ccc(OC)c2sc(N3CCN(C(=O)CCS(=O)(=O)c4ccc(F)cc4)CC3)nc12`, the survival was 94%.

On to `COc1ccc(C2NC(=O)NC(C)=C2C(=O)Nc2ccccc2)cc1OC` (configuration not stated), for which the survival is 116%. Take `Cc1ccc(-n2nnc(-c3nc(-c4cccs4)no3)c2N)c(C)c1`: the survival is 101%. As for `Cc1cc(O)c(C(=O)c2cnc3c(c2)COc2ccccc2-3)cc1Cl`, the figure is 76%.

`CCOc1ccc(C2c3c(oc4ccccc4c3=O)C(=O)N2Cc2ccc3c(c2)OCO3)cc1` (configuration not stated): the survival is 36% (active).

For `Cc1cccc(OCC(=O)Nc2ccc(S(=O)(=O)Nc3onc(C)c3C)cc2)c1C`, the survival was 40% (active). Take `CCOc1ccccc1N1CC(c2nc3ccccc3n2CCOc2ccccc2)CC1=O` (configuration not stated): the survival is 32% (active).

Regarding `O=C(NCCCN1CCCCCC1)c1ccc2c(c1)sc1nc(-c3ccccc3)cn12`, the survival is 44% (active). As to `O=S(=O)(NCCc1csc2nc(-c3ccc(Cl)cc3)nn12)c1cccs1`, the survival is 84%.

With `Cc1cccc(CNC(=O)C2CCN(c3nnc(-n4c(C)ccc4C)s3)CC2)c1`, the survival was 95%. Regarding `CCSc1ncc(Cl)c(C(=O)Nc2sc3c(c2C(=O)NCCCOC)CCCC3)n1`, the survival was 108%.

For `Cc1ccccc1OCC(=O)Nc1nnc(SCc2cc(=O)n3cc(Cl)ccc3n2)s1`, the survival is 84%.

`CCc1nn(CC(=O)N2CCN(c3cccc(C)c3C)CC2)c(=O)c2cc3sccc3n12`: the survival is 134%. The value for `COC(=O)c1ccc([C@@H]2Nc3c(cccc3C(F)(F)F)[C@@H]3C=CC[C@@H]32)cc1` was -3% (active). As for `CCCCN(CC)C(=O)CSc1nc2n[nH]c(C)c2c(=N)n1-c1cccc(C)c1`, the figure is 88%. Consider `CC(=O)OC(COc1ccccc1)Cn1cnc2cc(C)c(C)cc21` (configuration not stated), for which the survival is 140%. `Cc1cc(C)c(/C=C/c2onc(C)c2S(=O)(=O)N2CCC(C(=O)Nc3ccc(Cl)c(C(F)(F)F)c3)CC2)c(C)c1`: the survival is 67%. As to `Cc1ccc(N2CCN(C(=O)NCc3noc4ccccc34)CC2C)cc1` (configuration not stated), the survival is 30% (active).

Take `CCN(CC)C(=O)Cn1nnc2sc(-c3ccccc3)cc2c1=O`: the survival was 56%. As for `COc1ccc(OC)c(NC(=O)c2ccc(-c3nc(COc4ccccc4)c(C)o3)cc2)c1`, the figure is 62%; as for `CCCN(C(=O)c1cc2c(=O)oc3ccc(C)cc3c2s1)c1ccc(OCC)cc1`, 48%; as for `COc1ccc(NC(=O)c2cc(-c3ccccc3O)no2)cc1`, 69%. For `CN(C)CCNC(=O)Cn1nc(N2CCN(c3ccccc3)CC2)ccc1=O`, the survival was 86%. As for `CCOc1c(CC2C(=O)Nc3ccc(Br)cc32)cccc1OC` (configuration not stated), the survival was 102%. The value for `Cc1ccc(C2C=C(c3ccc(Cl)cc3)Nc3nc(NC(=O)c4ccco4)nn32)cc1` (configuration not stated) was 67%; that for `Cc1ccc(NC(=O)C2CCN(S(=O)(=O)c3ccc4c(c3)CCCC(=O)N4)CC2)cc1N(C)C` was 120%; that for `Cc1cccc(C)c1-n1ncc(C(=O)NCCCN2CCC(C)CC2)c1C1CCN(C(=O)OC(C)(C)C)CC1` was 91%.

In the case of `COc1ccc(C)cc1NC(=O)C1CCN(S(=O)(=O)Cc2ccccc2)CC1`, the survival was 67%. In the case of `CCC(C)NC(=O)c1cccc(NC(=O)c2nsc3ccccc23)c1` (configuration not stated), the survival is 74%. Take `CCCCn1c(=N)c(C(=O)NC2CCCCC2)cc2c(=O)n3cccc(C)c3nc21`: the survival is 62%. As for `COc1ccc(OC)c(NC(=O)N2c3ccccc3Sc3ccccc32)c1`, the figure is 5% (active).
